Source: PubChem BioAssay (Tox21)
“And” between values parts separate entries of the source, which are not always exact repeats. Equal entries are not always repeated. Records with an inconclusive call do not appear. Some structures have more than one record in an assay (separate samples or runs), and their calls can disagree. The source made the active and inactive calls. The call rests on the fitted dose curve; in most records, active means well fitted curve in the direction sought with a large enough effect in the repeat runs; inconclusive means weak or mixed curves; inactive means no such curve, though single readings can be large; an effect the other way counts as inactive or inconclusive.

Key:
[1] = A CellTox Green Cytotoxicity Assay to monitor cytotoxicity in HEK293 cells - 32 hour (AID 1224881); further: nearly all actives have a fitted effect of over 40% in size; further: potency means the concentration at half of the fitted maximal effect
In short: (§1)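 Fluorescence intensity, read at 0, 8, 16, 24, 32 and 40 h of compound treatment, reflected dye binding to DNA of dead HEK293 cells; compounds (23 nL, DMSO) were added 5 h after plating cells with reagent.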

[2] = A CellTox Green Cytotoxicity Assay to monitor cytotoxicity in HepG2 cells - 0 hour (AID 1224882); further: nearly all actives have a fitted effect of over 35% in size; further: potency means the concentration at half of the fitted maximal effect
In short: (§2)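 Using 1536-well format, dye-containing HepG2 suspension was seeded, allowed 5 h at 37 C/5% CO2, dosed by pintool with compounds, positive and negative controls, and imaged for fluorescence across 40 h.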

[3] = A CellTox Green Cytotoxicity Assay to monitor cytotoxicity in HepG2 cells - 32 hour (AID 1224883); further: nearly all actives have a fitted effect of over 50% in size; further: potency means the concentration at half of the fitted maximal effect
In short: as §2

[4] = A CellTox Green Cytotoxicity Assay to monitor cytotoxicity in HEK293 cells - 8 hour (AID 1224884); further: nearly all actives have a fitted effect of over 35% in size; further: potency means the concentration at half of the fitted maximal effect
In short: as §1

[5] = qHTS RealTime-Glo MT Cell Viability Assay in HepG2 cells - 16 hour (AID 1224885); further: nearly all actives have a fitted effect of over 50% in size; further: potency means the concentration at half of the fitted maximal effect
In short: (§3)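 Tox21 10K library screened in qHTS format on HepG2 cells carrying RealTime-Glo reagents. Compounds were added after a 5 h preincubation, and the luminescent signal from continuous culture was measured repeatedly during 40 h treatment.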

[6] = qHTS RealTime-Glo MT Cell Viability Assay in HEK293 cells - 24 hour (AID 1224886); further: nearly all actives have a fitted effect of over 50% in size; further: potency means the concentration at half of the fitted maximal effect
In short: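 Luminescence generated by NanoLuc from substrate produced by living HEK293 cells served as the viability signal. Each value reflects the reading at its stated time point during continuous 40 h compound exposure at 37 C.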

[7] = qHTS RealTime-Glo MT Cell Viability Assay in HEK293 cells - 8 hour (AID 1224887); further: nearly all actives have a fitted effect of over 50% in size; further: potency means the concentration at half of the fitted maximal effect
In short: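 Viable HEK293 cells reduce a cell-permeant prosubstrate; the product diffuses out and is consumed by NanoLuc in the medium to give light. Compounds went in after a 5 h incubation and plates were read over the treatment course.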

[8] = A CellTox Green Cytotoxicity Assay to monitor cytotoxicity in HEK293 cells - 16 hour (AID 1224888); further: nearly all actives have a fitted effect of over 35% in size
In short: as §1

[9] = qHTS RealTime-Glo MT Cell Viability Assay in HepG2 cells - 0 hour (AID 1224889); further: nearly all actives have a fitted effect of over 50% in size; further: potency means the concentration at half of the fitted maximal effect
In short: as §3

[10] = A CellTox Green Cytotoxicity Assay to monitor cytotoxicity in HepG2 cells - 8 hour (AID 1224890); further: nearly all actives have a fitted effect of over 45% in size
In short: as §2

Measured: Potency

Nc1ccc(S(=O)(=O)Nc2cnc3ccccc3n2)cc1
not listed: [10]
inactive: all other assays above

c1ccc2c(c1)Oc1ccccc1S2
49.8 µM (active) and inactive: [1]
not listed: [10]
inactive: all other assays above

COC(=O)Nc1nc2ccc(S(=O)c3ccccc3)cc2[nH]1 (stereo unspecified)
inactive and 1.69 µM (active): [7]
active: [6] 952 nM
inactive and 952 nM (active): [3]
inactive: all other assays above

O=C(c1ccccc1)c1ccccc1O
inactive: all assays above

C=C(C)C1CC=C(C)CC1 (stereo unspecified)
inactive: all assays above

c1ccncc1
not listed: [10]
inactive: all other assays above

CCCCOCCOCCO
not listed: [10]
inactive: all other assays above

CCCCCCCCCCCO
inactive: all assays above

O=S(=O)(O)c1ccc(O)cc1
not listed: [10]
inactive: all other assays above

Cc1cccc([N+](=O)[O-])c1C
inactive: all assays above

OCCO
inactive: all assays above

Cc1cccc(N(C)C(=S)Oc2ccc3ccccc3c2)c1
not listed: [10]
inactive: all other assays above

CCCCC(CC)COC(=O)c1ccc(N(C)C)cc1 (stereo unspecified)
inactive: all assays above

C/C=C/C(=O)O
inactive: all assays above

CCC(C)CO (stereo unspecified)
inactive and 24.5 µM (active): [6]
inactive and 43.6 µM (active): [2] | [3]
not listed: [10]
inactive: all other assays above

CCOC(=O)C(C#N)=C(c1ccccc1)c1ccccc1
inactive: all assays above

O=Cc1ccccc1O
not listed: [10]
inactive: all other assays above

CCCCOCCOCCOCCO
inactive: all assays above

O=[N+]([O-])c1ccc2c(c1)Cc1ccccc1-2
not listed: [10]
inactive: all other assays above

Cc1ncc[nH]1
inactive: all assays above

O=C(O)c1ccccc1Nc1cccc(C(F)(F)F)c1
not listed: [10]
inactive: all other assays above

CCCCCCCCCC(=O)OC
inactive: all assays above

Cc1ccc2c(n1)Oc1ccc(C(C)C(=O)OCC(=O)N(C)C)cc1C2 (stereo unspecified)
not listed: [10]
inactive: all other assays above

CC(=O)c1ccccn1
inactive: all assays above

Cc1c(OCC(F)(F)F)ccnc1CS(=O)c1nc2ccccc2[nH]1 (stereo unspecified)
active: [6] 19.5 µM and 19 µM | [7] 21.9 µM and 23.9 µM
inactive: all other assays above

CCCCC(CC)COP(=O)(OCC(CC)CCCC)OCC(CC)CCCC (stereo unspecified)
not listed: [10]
inactive: all other assays above

NC=O
not listed: [10]
inactive: all other assays above

COC(=O)C1=C(C)NC(C)=C(C(=O)OCCN(C)Cc2ccccc2)C1c1cccc([N+](=O)[O-])c1 (stereo unspecified)
48.7 µM (active) and inactive: [3]
active: [5] 24.4 µM and 10.7 µM | [6] 21.7 µM and 19 µM | [7] 24.4 µM and 19 µM | [9] 6.13 µM and 3.38 µM
inactive: all other assays above

CCCC(=O)O
inactive: all assays above

OC(CCl)CCl
not listed: [10]
inactive: all other assays above

CC(C(=O)O)c1cccc(C(=O)c2ccccc2)c1 (stereo unspecified)
inactive: all assays above

CCCc1c(OCCCCc2nn[nH]n2)ccc(C(C)=O)c1O
not listed: [10]
inactive: all other assays above

CCCCC/C=C/C=C/C=O
active: [1] 54.5 µM | [3] 54.5 µM and 54.9 µM
inactive: all other assays above

COC(=O)c1ccccc1
inactive and 12.3 µM (active): [6]
not listed: [10]
inactive: all other assays above

C[Si](C)(C)O[Si](C)(C)C
not listed: [10]
inactive: all other assays above

CC(=O)CC/C=C(\C)CCC=C(C)C
not listed: [10]
inactive: all other assays above

O=C(c1ccccc1)c1ccc(O)cc1O
inactive and 43.6 µM (active): [3]
not listed: [10]
inactive: all other assays above

O=C(/C=C/c1ccccc1)OCc1ccccc1
inactive: all assays above

CC1=CCC(C(C)(C)O)CC1 (stereo unspecified)
inactive and 21.9 µM (active): [3]
inactive and 17.4 µM (active): [4]
inactive: all other assays above

Cc1cccc(C(=O)O)c1
not listed: [5] | [10]
inactive: all other assays above

CCCCc1oc2ccccc2c1C(=O)c1cc(I)c(OCCN(CC)CC)c(I)c1
active: [1] 44 µM | [3] 34.9 µM and 26.8 µM | [5] 39.2 µM | [6] 34.9 µM and 23.9 µM
inactive: [2] | [4] | [9]

Nc1ncn([C@@H]2O[C@H](CO)[C@@H](O)[C@H]2O)c(=O)n1
not listed: [5] | [10]
inactive: all other assays above

COc1cc([C@@H]2c3cc4c(cc3[C@H](O)[C@H]3COC(=O)[C@H]23)OCO4)cc(OC)c1OC
not listed: [6]
inactive: all other assays above

CC(C)OC=O
inactive: all assays above

OC1CCCCCCCCCCC1
inactive and 43.6 µM (active): [1] | [4]
active: [3] 44.1 µM and 43.6 µM
inactive: [5] | [6] | [7] | [9]
inactive and 27.5 µM (active): [2]
